Many of the other results were omitted from the sample, so the strongest signals are more common in it than they were.
Columns and labels:
Assay in all cases: glycan array binding signal (z-score within array); higher = stronger binding
Settings in all cases: glycan notation: IUPAC condensed, linker removed
[1] = molecular target: GlcNAc(b1-2)[GlcNAc(b1-4)]Man(a1-3)[GlcNAc(b1-2)Man(a1-6)]Man(b1-4)GlcNAc(b1-4)GlcNAc
Procedure, shortened: (§1)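 The binding signal is a Z-score computed within each array and averaged over linkers. Arrays of the same protein sequence at different concentrations or buffers were also averaged together. Data originate from 3228 arrays in the Consortium for Functional Glycomics database, kept only where the protein sequence was available.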

GlcNAc(b1-3)Gal(b1-4)Glc = molecular target: GlcNAc(b1-3)Gal(b1-4)Glc
Procedure, shortened: as §1

GlcNAc(b1-4)GlcNAc = molecular target: GlcNAc(b1-4)GlcNAc
Procedure, shortened: as §1

[2] = molecular target: GlcNAc(b1-4)[GlcNAc(b1-6)]GalNAc
Procedure, shortened: as §1

[3] = molecular target: Man(a1-2)Man(a1-2)Man(a1-3)Man
Procedure, shortened: as §1

[4] = molecular target: Man(a1-2)Man(a1-3)[Man(a1-2)Man(a1-6)]Man(a1-6)[Man(a1-2)Man(a1-2)Man(a1-3)]Man
Procedure, shortened: as §1

Neu5Ac(a2-3)Gal = molecular target: Neu5Ac(a2-3)Gal
Procedure, shortened: as §1

[5] = molecular target: Neu5Ac(a2-3)Gal(b1-3)GlcNAc(b1-2)Man(a1-3)[Neu5Ac(a2-3)Gal(b1-3)GlcNAc(b1-2)Man(a1-6)]Man(b1-4)GlcNAc(b1-4)GlcNAc
Procedure, shortened: as §1

[6] = molecular target: Neu5Ac(a2-3)Gal(b1-3)[Fuc(a1-4)]GlcNAc(b1-3)Gal(b1-4)[Fuc(a1-3)]GlcNAc
Procedure, shortened: as §1

Neu5Ac(a2-3)Gal(b1-4)Glc = molecular target: Neu5Ac(a2-3)Gal(b1-4)Glc
Procedure, shortened: as §1

[7] = molecular target: Neu5Ac(a2-3)[Neu5Ac(a2-6)]GalNAc
Procedure, shortened: as §1

Neu5Ac(b2-6)GalNAc = molecular target: Neu5Ac(b2-6)GalNAc
Procedure, shortened: as §1

B1: FimA (Actinomyces oris) (protein)
chain: MHHHHHHSSGVDLGTENLYFQSNAETPNYGNIKTDATGSLVIHKHLTGGGKDIGTPTGTAQNADDKGPAVEGVVFTAYPITDINLKDPAGWDTISNLSRTGVPDSACANPAAPTLGAHQFGTPKVSPATTKEGLATITEMPVQAYLVCETTTPGDIVQKAKPFVVTIPHPNTAAGADGQWIYDVNVYPKNEAIDVDKTIQAQKLNGYGVGSLIKFPVESTAPTLDAKSFYKYFQLKDTLDERLSEVTATDVSLEGTPLQPTDYKVETKQQTVTVTFTAEGLKKIKAAPGKKVSAVFQGKVTKAGNGAITNRAQVISDTLYAEQPPTPETPPTDPENPPTSDEVISRWGDLSIKKVDTHQQGQTKAGLQGAQFQLYKAKNAYANTCSNEKEGAPIAINGQTTLTTDAQGAIDIKGLFISDSIDGADRDNQVNAMERCYVLVETKAPAGYVLPAGNGAATPVKVKAGEETTDNVTVENTKQSVPGLPLTG
glycan array binding signal (z-score) [1]: -0.403
glycan array binding signal (z-score) (GlcNAc(b1-3)Gal(b1-4)Glc): -0.311
glycan array binding signal (z-score) (GlcNAc(b1-4)GlcNAc): -0.621
glycan array binding signal (z-score) [2]: -0.564
glycan array binding signal (z-score) [3]: 4.88
glycan array binding signal (z-score) [4]: -0.88
glycan array binding signal (z-score) (Neu5Ac(a2-3)Gal): -0.143
glycan array binding signal (z-score) [5]: -0.233
glycan array binding signal (z-score) [6]: 0.196
glycan array binding signal (z-score) (Neu5Ac(a2-3)Gal(b1-4)Glc): -0.06
glycan array binding signal (z-score) [7]: 0.518
glycan array binding signal (z-score) (Neu5Ac(b2-6)GalNAc): -0.85

Source: the supplement of paper PMC8728848
